Source: PubChem BioAssay (Tox21)
Records with an inconclusive call do not appear. Where a call stands in place of a potency, no number is given. Values without a mark were called inactive. Active and inactive are the calls of the source. Unless noted, calls follow the shape of the dose curve; as a rule, active = well fitted curve in the direction sought with a large enough effect in the repeat runs; inconclusive = weak or mixed curves; inactive = no such curve, though single readings can be large; an effect the other way counts as inactive or inconclusive.

Columns and labels:
[1] = qHTS assay to identify small molecule antagonists of the estrogen related receptor (ERR) signaling pathway - cell viability counter screen (AID 1224818); also: potency is read from the fitted curve at half-maximal effect;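 also: viability measured after 17.5 h of compound exposure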
Procedure, shortened: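 Cytotoxicity counter screen: fluorescence from CellTiter-Fluor, added after 17.5 h compound exposure at 37 C and read 30 min later. ERR cell line seeded at 2,000 cells/well, preincubated 6 h before dosing.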

[2] = qHTS assay to identify small molecule antagonists of the estrogen related receptor (ERR) signaling pathway (AID 1224819; also: nearly all actives have a fitted effect of over 50% in size; also: potency is read from the fitted curve at half-maximal effect)
Procedure, shortened: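 LOPAC library screened for antagonism as reduced One-Glo luminescence in ERR reporter cells (2,000/well). Compounds were added after 6 h pre-incubation and left 18 h at 37C; reading followed a 30 min room-temperature reagent step.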

[3] = qHTS assay to identify small molecule agonists of the estrogen related receptor (ERR) signaling pathway (AID 1224820)
Procedure, shortened: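 Following a 6 h settling period, 2,000 ERR cells per well receive DMSO-dissolved compounds by pin tool and incubate 18 h at 37 C; agonist activity is scored from One-Glo luminescence read 30 min post-addition.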

[4] = system: estrogen-related receptor alpha (ERRalpha) with PGC-1alpha coactivator, human; assay: qHTS assay to identify small molecule antagonists of the estrogen related receptor signaling pathway with the pleiotropic PPARgamma coactivator (PGC) (AID 1224821; calls by dose curve;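 also: series mostly up to about 46 µM; lower luminescence signal means antagonism of PGC/ERR signalling; nearly all actives have a fitted effect of over 50% in size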)
Procedure, shortened: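 Screening used NTP's PGC/ERR cells, dosed via pin tool with compound in DMSO alongside positive and negative controls. After 18 h at 37 C, One-Glo reagent sat 30 min at room temperature before luminescence detection.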

[5] = qHTS assay to identify small molecule agonists of the estrogen related receptor signaling pathway with the pleiotropic PPARgamma coactivator (PGC) (AID 1224823)
Procedure, shortened: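 In this quantitative high-throughput screen, an 18 h, 37 C treatment of PGC/ERR cells with compounds in DMSO preceded a One-Glo luminescence read taken after 30 min at room temperature.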

[6] = qHTS assay to identify small molecule antagonists of the estrogen related receptor signaling pathway with the pleiotropic PPARgamma coactivator (PGC) cell viability counter screen (AID 1224822; also: potency is read from the fitted curve at half-maximal effect)
Procedure, shortened: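 Viability counter-screen read by fluorescence intensity after 30 min with CellTiter-Fluor at 37 C; PGC/ERR reporter cells were exposed to compounds for 17.5 h at 37 C following a 6 h preincubation.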

Row | SMILES | Potency [1] | Potency [2] | Potency [3] | Potency [4] | Potency [5] | Potency [6]
1 | O=C1CCCN1CC#CCN1CCCC1 | inactive | inactive | inactive | inactive | inactive | 
2 | Nc1ccc(CCN2CCN(c3cccc(C(F)(F)F)c3)CC2)cc1 | inactive | 13.9 µM (active) | inactive | inactive | inactive | 
3 | CCCN(CCC)C1CCc2cccc(O)c2C1 (centres undefined) | inactive | inactive | inactive | inactive | inactive | inactive
4 | CCCN(CCC)[C@@H]1CCc2ccc(O)cc2C1 | inactive | inactive | inactive | inactive | inactive | inactive
5 | NC1CCc2cc(O)c(O)cc2C1 (centres undefined) | inactive |  | inactive | inactive |  | 
6 | CCCN(CCC)[C@@H]1CCc2cccc(O)c2C1 | inactive | inactive | inactive | inactive | inactive | inactive
7 | CNCCc1ccc(O)c(O)c1 | inactive | inactive | inactive | inactive | inactive | 
8 | CNc1ccc2oc(C[C@H]3O[C@@]4(CC[C@H]3C)O[C@H]([C@H](C)C(=O)c3ccc[nH]3)[C@H](C)C[C@H]4C)nc2c1C(=O)O | 10.6 µM (active) | 2.37 µM (active) | inactive |  |  | 9.44 µM (active)
9 | C[C@@H](N)Cc1cnc[nH]1 | inactive | inactive | inactive | inactive | inactive | 
10 | Cc1[nH]c2ccc(O)cc2c1CCN | inactive |  | inactive | inactive |  | inactive
